Data: PubChem BioAssay
The source made the active and inactive calls.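 How the source made its calls, unless noted: active means compound raises insulin release from rat beta cells at 5 mM glucose, no numeric limit stated; inactive means the rest.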

Assays:
[1] = stimulators of nuclear beta-catenin in C2C12, primary screen, imaging, WNT3A-conditioned medium, mouse C2C12, NPC library (AID 1117326; in the data active means nuclear beta-catenin stimulation mostly above about 4.2%, no sharp cut-off; inactive means mostly below about 10%; further: reference of the scale not given here); conditions: stronger effect = higher value
[2] = stimulators of insulin release from INS-1E, primary screen, cell-based, 5 mM glucose, NPC library (AID 1117329); conditions: rat INS-1E insulin secretion, at 10 µM, stronger effect = higher value; further: reference of the scale not given here
[3] = growth inhibition of GSK3B-pretreated HCT116 cells – cell-based, CellTiter-Glo, 0.2 to 20 µM (AID 1117336;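 active means compounds lowering colon cancer cell viability after pretreatment blocking the GSK3B kinase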); conditions: HCT116 viability after GSK3B inhibitor, at 20 µM, stronger effect = higher value
[4] = inhibition of endothelial tube formation, primary screen, imaging, VEGF stimulated, CD31 staining, tube area, NPC library (AID 1117340;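 active means compound that reduces growth-factor-driven endothelial tube area in a mixed cell culture, no cutoff stated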); conditions: VEGF-stimulated ADSC/ECFC co-culture, at 10 µM, stronger effect = higher value
[5] = glucagon-like peptide 1 release enhancers, primary assay, NCI-H716 cell line, NPC library (AID 1117341;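 active means compound raises GLP1 secretion from the human gut endocrine cells, with no numeric limit stated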; further: reference of the scale not given here); conditions: NCI-H716 cells, at 10 µM, stronger effect = higher value
[6] = HCT116 colon cancer cell growth inhibition, primary screen, CellTiter-Glo luminescence, NPC library (AID 1117342;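 active means compounds that lower survival of HCT116 colon cancer cells in the luminescence readout, no numeric limit stated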); conditions: at 20 µM (top of the series)
[7] = CellTiter-Glo luminescent readout of SW480 viability loss, NPC library primary (AID 1117343;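 active means compounds that lower viability of the colon cancer cells in the luminescence readout, with no numeric limit stated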); conditions: CellTiter-Glo luminescence; at 20 µM (top of the series)
[8] = decreased DLD-1 cellular survival, CellTiter-Glo luminescent readout, NPC compound collection, primary HTS (AID 1117346;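 active means compounds that lower survival of DLD-1 colon cancer cells in the luminescence readout, no cutoff given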); conditions: DLD-1 viability, CellTiter-Glo luminescence; at 20 µM (top of the series)

Compound | nuclear beta-catenin stimulation ([1]; at 10 µM) | nuclear beta-catenin stimulation ([1]; stimulation, at 2 µM) [%] | insulin secretion stimulation [2] | viability decrease [3] | tube area decrease [4] | GLP1 secretion stimulation [5] | inhibition of viability [6] | viability decrease (inhibition) [7] | viability decrease (inhibition) [8]
Nc1ccccc1C(=O)OCC(O)CO (centres undefined) | 3.1% (inactive) | 3.4 | -1.4% (inactive) | -40% (inactive) | 21.1% (inactive) | -1.2% (inactive) | -0.1% (inactive) | -4.5% (inactive) | -4.9% (inactive)
CCCCNC(C)(C)[P+](=O)O | -0.8% (inactive) | -0.8 | -2.5% (inactive) | -0.6% (inactive) | -26.4% (inactive) | -3.9% (inactive) | -4.7% (inactive) | 1.4% (inactive) | -4.2% (inactive)
CCOC(=O)c1ncn2c1CN(C)C(=O)c1c(I)cccc1-2 | -0.1% (inactive) | -0.1 | 0.8% (inactive) | 3.6% (inactive) | -12.8% (inactive) | -0.9% (inactive) | 11.2% (inactive) | -7.6% (inactive) | -11.3% (inactive)
CC1=C(C(=O)O)N2C(=O)[C@@H](N)[C@H]2SC1 | -0.8% (inactive) | 0.3 | 0.4% (inactive) | 9.7% (inactive) | -6.3% (inactive) | 4.2% (inactive) | 13.3% (inactive) | 33.8% (inactive) | 21.2% (inactive)
C[C@]12CC[C@H]3[C@@H](CC=C4C[C@@H](O)CC[C@@]43C)[C@@H]1CC[C@@H]2O | 2.9% (inactive) | -0.3 | -1% (inactive) | 3.75% (inactive) | -14.6% (inactive) | -6% (inactive) | 5.2% (inactive) | 28.6% (inactive) | 1.05% (inactive)
O=C(O)COc1ccccc1 | 1.6% (inactive) | 0.3 | -2.7% (inactive) | -4.9% (inactive) | -5.1% (inactive) | 0.4% (inactive) | -0.7% (inactive) | -15.1% (inactive) | -15.4% (inactive)
O=C(O)CCCCCCNC1c2ccccc2CCc2ccccc21 | -0.3% (inactive) | -1.4 | -0.2% (inactive) | -7.3% (inactive) | -4.7% (inactive) | 0.3% (inactive) | -9.4% (inactive) | 13.9% (inactive) | -13.1% (inactive)
O=[N+]([O-])c1cc(I)c(O)c(I)c1 | 18.4% (inactive) | 0.7 | 5.5% (inactive) | 95% (active) | 106% (active) | -1% (inactive) | 93% (active) | 101% (active) | 98.8% (active)
Oc1ccc2[nH]cc(CCCCN3CC=C(c4ccccc4)CC3)c2c1 | 12.1% (inactive) | 4 | 1.8% (inactive) | 81.3% (active) | 76.6% (active) | 5.1% (inactive) | 85% (active) | 102% (active) | 81.4% (active)
CC(Cc1ccccc1)NCc1ccccc1Cl (centres undefined) | 0.1% (inactive) | 0 | 10.2% (inactive) | 26.5% (inactive) | -19.5% (inactive) | 2.3% (inactive) | 21.9% (inactive) | 51.1% (active) | 22.6% (inactive)
O=C(Nc1ccc(Br)cc1)c1cc(Br)cc(Br)c1O | 28.9% (inactive) | 0.4 | -3% (inactive) | 98% (active) | 108% (active) | -3.5% (inactive) | 98.2% (active) | 94.4% (active) | 100% (active)
O=C1OC(CCN2CCCCC2)OC1(c1ccccc1)c1ccccc1 (centres undefined) | 15% (inactive) | 0.5 | 5.9% (inactive) | 0.7% (inactive) | 6% (inactive) | 4.4% (inactive) | 1.1% (inactive) | 15% (inactive) | 92.8% (active)
CCOC(=O)NC(C)(C)Cc1ccc(Cl)cc1 | 7.3% (inactive) | -2.9 | 2.1% (inactive) | 13.6% (inactive) | 65.4% (active) | -1.8% (inactive) | 61.4% (active) | 31.1% (inactive) | 3.85% (inactive)
CCC1(c2ccccc2)CCC(=O)NC1=O (centres undefined) | 0.3% (inactive) | 0.1 | -2.9% (inactive) | -12.8% (inactive) | -0.6% (inactive) | 2.8% (inactive) | -2.8% (inactive) | 49.4% (inactive) | 6.55% (inactive)
CCS(=O)(=O)C(C)(C)S(=O)(=O)CC | -0.7% (inactive) | 1.4 | -0.1% (inactive) | 2.1% (inactive) | -6.6% (inactive) | -1.4% (inactive) | -17.9% (inactive) | -3.1% (inactive) | -0.85% (inactive)
C[C@]12CC[C@H]3[C@@H](CC[C@@]45O[C@H]4C(O)=C(C#N)C[C@]35C)[C@H]1CC[C@H]2O | 1.5% (inactive) | 1.1 | -0.7% (inactive) | -177% (inactive) | 28.3% (inactive) | -1.5% (inactive) | 11.5% (inactive) | 5.1% (inactive) | -16.6% (inactive)
